Measurements: PubChem BioAssay (Tox21)
Results filed as inconclusive are left out. The source made the active and inactive calls. Unless noted, calls follow the shape of the dose curve; as a rule, active = well fitted curve in the direction sought with a large enough effect in the repeat runs; inconclusive = weak or mixed curves; inactive = no such curve, though single readings can be large; an effect the other way counts as inactive or inconclusive.

What was measured:
[1] = A CellTox Green Cytotoxicity Assay to monitor cytotoxicity in HepG2 cells - 0 hour (AID 1224882); settings: CellTox Green fluorescence; series mostly up to 76.8 µM; also: % is scaled to controls: 0 for no effect and ±100 for the full control effect; nearly all actives have a fitted effect of over 35% in size
Procedure, shortened: (§1)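 Real-time, homogeneous cytotoxicity readout: dead-cell DNA staining by CellTox Green in HepG2 monolayers, fluorescence measured at timed intervals up to 40 h of continuous compound exposure.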

[2] = A CellTox Green Cytotoxicity Assay to monitor cytotoxicity in HepG2 cells - 32 hour (AID 1224883); settings: CellTox Green fluorescence; series mostly up to 76.8 µM; also: nearly all actives have a fitted effect of over 50% in size; also: potency is read from the fitted curve at half-maximal effect; as to cytotoxicity increase: % is scaled to controls: 0 for no effect and ±100 for the full control effect
Procedure, shortened: as §1

[3] = A CellTox Green Cytotoxicity Assay to monitor cytotoxicity in HEK293 cells - 8 hour (AID 1224884); settings: CellTox Green fluorescence; series mostly up to 76.8 µM; also: % is scaled to controls: 0 for no effect and ±100 for the full control effect; nearly all actives have a fitted effect of over 35% in size
Procedure, shortened: (§2)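 Cytotoxicity was tracked continuously in HEK293 cells by a DNA-binding dye excluded from viable cells. Compounds were transferred in DMSO 5 h after seeding; fluorescence was recorded at intervals up to 40 h.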

[4] = qHTS RealTime-Glo MT Cell Viability Assay in HepG2 cells - 16 hour (AID 1224885); settings: RealTime-Glo luminescence; series mostly up to 76.8 µM; also: % is scaled to controls: 0 for no effect and ±100 for the full control effect; nearly all actives have a fitted effect of over 50% in size
Procedure, shortened: (§3)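 qHTS, HepG2, 600 cells/well, RealTime-Glo (NanoLuc + prosubstrate) added with cells; 5 h preincubation; DMSO compound addition; 37 C; luminescence at 0/8/16/24/32/40 h.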

[5] = qHTS RealTime-Glo MT Cell Viability Assay in HEK293 cells - 24 hour (AID 1224886); settings: RealTime-Glo luminescence; series mostly up to 76.8 µM; also: nearly all actives have a fitted effect of over 50% in size; also: potency is read from the fitted curve at half-maximal effect; as to activity change, negative = cytotoxicity: top concentration of the series differs between compounds; % is scaled to controls: 0 for no effect and ±100 for the full control effect
Procedure, shortened: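 Assay medium contained NanoLuc luciferase plus cell-permeant prosubstrate, added with HEK293 cells at 600 cells/well. After 5 h at 37 C/5% CO2 compounds were added; plates stayed at 37 C for 40 h with serial luminescence reads.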

[6] = qHTS RealTime-Glo MT Cell Viability Assay in HepG2 cells - 0 hour (AID 1224889); settings: RealTime-Glo luminescence; series mostly up to 76.8 µM; also: % is scaled to controls: 0 for no effect and ±100 for the full control effect; nearly all actives have a fitted effect of over 50% in size
Procedure, shortened: as §3

[7] = A CellTox Green Cytotoxicity Assay to monitor cytotoxicity in HepG2 cells - 8 hour (AID 1224890); settings: CellTox Green fluorescence; series mostly up to 76.8 µM; also: % is scaled to controls: 0 for no effect and ±100 for the full control effect; nearly all actives have a fitted effect of over 45% in size
Procedure, shortened: as §1

[8] = qHTS assay to identify small molecule antagonists of the estrogen receptor alpha (ER-alpha) signaling pathway using the BG1 cell line in the presence of 0.1 nM 17-beta-estradiol - cell viability counter screen (AID 1259241); settings: VM7Luc4E2 (BG1) viability, CellTiter-Fluor protease, 22 h, 0.1 nM estradiol agonist added; series mostly up to 92.4 µM; also: % is scaled to controls: 0 for no effect and ±100 for the full control effect; nearly all actives have a fitted effect of over 40% in size
Procedure, shortened: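 Viability in VM7Luc4E2 cells after 22 hr compound exposure under 0.1 nM 17beta-estradiol stimulation, by CellTiter-Fluor.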

[9] = qHTS assay to identify small molecule antagonists of the androgen receptor (AR) signaling pathway using the MDA cell line in the presence of 0.5 nM R1881 - cell viability counter screen (AID 1259242); settings: MDA-kb2 viability, CellTiter-Fluor protease fluorescence, 16 h; series mostly up to 92.4 µM; also: % is scaled to controls: 0 for no effect and ±100 for the full control effect; nearly all actives have a fitted effect of over 45% in size
Procedure, shortened: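 Cytotoxicity toward MDA-kb2 cells is measured by CellTiter-Fluor live-cell protease fluorescence after 16 hr compound exposure at 37C in the presence of 0.5 nM R1881 stimulator.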

[10] = biological target: Estrogen receptor (Homo sapiens) (UniProt P03372); test: qHTS assay to identify small molecule antagonists of the estrogen receptor alpha (ER-alpha) signaling pathway using the BG1 cell line in the presence of 0.1 nM 17-beta-estradiol (AID 1259244); settings: VM7Luc4E2 (BG1) ERE-luciferase, antagonist mode, 0.1 nM E2, 22 h; series mostly up to 42.5 µM; also: nearly all actives have a fitted effect of over 50% in size; also: potency is read from the fitted curve at half-maximal effect
Estrogen receptor (Homo sapiens), sequence (P03372 whole entry, looked up): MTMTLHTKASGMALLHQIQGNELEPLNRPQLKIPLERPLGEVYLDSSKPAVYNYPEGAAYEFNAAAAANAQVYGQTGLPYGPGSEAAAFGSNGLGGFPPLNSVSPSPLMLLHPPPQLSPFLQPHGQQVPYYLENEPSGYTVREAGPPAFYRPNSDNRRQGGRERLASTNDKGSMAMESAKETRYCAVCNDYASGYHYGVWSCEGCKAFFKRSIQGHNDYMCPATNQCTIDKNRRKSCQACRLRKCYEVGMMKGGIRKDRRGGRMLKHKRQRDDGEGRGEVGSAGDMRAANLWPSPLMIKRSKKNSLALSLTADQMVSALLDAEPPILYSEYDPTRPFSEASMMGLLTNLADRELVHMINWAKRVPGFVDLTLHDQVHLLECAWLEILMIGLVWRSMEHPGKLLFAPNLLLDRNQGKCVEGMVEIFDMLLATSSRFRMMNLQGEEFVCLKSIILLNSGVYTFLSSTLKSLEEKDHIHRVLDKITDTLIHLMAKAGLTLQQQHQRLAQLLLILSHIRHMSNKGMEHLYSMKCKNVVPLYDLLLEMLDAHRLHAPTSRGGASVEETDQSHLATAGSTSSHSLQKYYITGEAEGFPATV
Procedure, shortened: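 After 5 days in hormone-depleted medium (charcoal-stripped serum, no phenol red), VM7Luc4E2 cells were seeded, incubated 24 h, then co-treated with compound and 0.1 nM (final) estradiol for 22 h before luminescence detection.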

[11] = qHTS assay to identify small molecule HDAC inhibitors - cell viability counter screen (AID 1259365); settings: HCT-116 viability, CellTiter-Glo ATP luminescence, 2 h; series mostly up to 92.4 µM
Procedure, shortened: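 Cytotoxicity was gauged in wild-type HCT-116 cells after a brief 2hr treatment with DMSO-dissolved compounds at 37C and 5% CO2, using CellTiter-Glo luminescence developed for 30min at room temperature.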

[12] = qHTS assay to identify small molecule agonists of the sonic hedgehog signaling (Shh) pathway - cell viability counter screen (AID 1259366); settings: NIH/3T3 Gli1-Luc viability, CellTiter-Fluor, 24 h; series mostly up to 92.4 µM; also: nearly all actives have a fitted effect of over 50% in size; also: potency is read from the fitted curve at half-maximal effect; as to viability change, negative = cytotoxic: % is scaled to controls: 0 for no effect and ±100 for the full control effect
Procedure, shortened: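 Stable Gli1-Luc NIH/3T3 clone, 2,000 cells/well. Compound exposure 24hr at 37C. Read-out: CellTiter-Fluor fluorescence.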

[13] = qHTS assay to identify small molecule agonists of the sonic hedgehog signaling (Shh) pathway (AID 1259368; calls by dose curve;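 also: NIH/3T3-derived 3T3Gli1-Luc cells carrying a stable Gli1-driven firefly luciferase reporter; % is scaled to controls: 0 for no effect and ±100 for the full control effect; nearly all actives have a fitted effect of over 15% in size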); settings: NIH/3T3 Gli1-Luc reporter, luciferase, 24 h, active compounds read high; series mostly up to 92.4 µM
Procedure, shortened: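 Steps: seed 3T3 Gli1-Luc cells, incubate 4 hr at 37 C, pin-transfer compounds in DMSO alongside a positive control, incubate 24 hr, add luciferase detection reagent, wait 30 min at room temperature, read luminescence.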

[14] = qHTS RealTime-Glo MT Cell Viability Assay in HEK293 cells - 8 hour (AID 1224887); settings: RealTime-Glo luminescence; series mostly up to 76.8 µM; also: nearly all actives have a fitted effect of over 50% in size; also: potency is read from the fitted curve at half-maximal effect
Procedure, shortened: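 Nonlytic bioluminescent viability monitoring. HEK293 at 600 cells/well with reagent; 5 h settle; compound transfer by pintool; plates held at 37 C and read at set time points.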

[15] = A CellTox Green Cytotoxicity Assay to monitor cytotoxicity in HEK293 cells - 16 hour (AID 1224888); settings: CellTox Green fluorescence; series mostly up to 76.8 µM; also: % is scaled to controls: 0 for no effect and ±100 for the full control effect; nearly all actives have a fitted effect of over 35% in size
Procedure, shortened: as §2

[16] = qHTS assay to identify small molecule phospholipidosis (PLD) inducers (AID 1259344; active = well fitted curve in the direction sought with a large enough effect; an effect the other way counts as inactive or inconclusive; also: % is scaled to controls: 0 for no effect and ±100 for the full control effect); settings: HepG2 phospholipidosis, LipidTOX Red imaging, 24 h; series mostly up to 38.3 µM
Procedure, shortened: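 Quantitative HTS in HepG2: compound plus LipidTOX Red dye for 24 h, paraformaldehyde fixation with Hoechst 33342, widefield high-content imaging; amiodarone as positive and DMSO as negative control.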

[17] = qHTS assay to identify small molecule HDAC inhibitors (AID 1259364); settings: HCT-116 HDAC-Glo I/II luminescence, 2 h; series mostly up to 92.4 µM; also: nearly all actives have a fitted effect of over 45% in size; also: potency is read from the fitted curve at half-maximal effect
Procedure, shortened: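 Homogeneous cell-based luminescent assay of endogenous class I/II HDAC activity; HCT-116 cells, 2 h compound exposure, 30 min HDAC-Glo development at RT.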

[18] = qHTS assay to identify small molecule antagonists of the sonic hedgehog signaling (Shh) pathway - cell viability counter screen (AID 1259367); settings: NIH/3T3 Gli1-Luc viability, CellTiter-Fluor, 24 h; series mostly up to 92.4 µM; also: nearly all actives have a fitted effect of over 55% in size; also: potency is read from the fitted curve at half-maximal effect
Procedure, shortened: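 Seed 3T3 Gli1-Luc cells at 2,000 per well; incubate 4 hr; add compound in DMSO, then conditioned medium; incubate at 37C with 5% CO2; add CellTiter-Fluor after 23 hr; read fluorescence 1 hr later.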

[19] = A CellTox Green Cytotoxicity Assay to monitor cytotoxicity in HEK293 cells - 32 hour (AID 1224881); settings: CellTox Green fluorescence; series mostly up to 76.8 µM; also: % is scaled to controls: 0 for no effect and ±100 for the full control effect; nearly all actives have a fitted effect of over 40% in size
Procedure, shortened: as §2

[20] = biological target: Androgen receptor (Homo sapiens) (UniProt P10275); test: qHTS assay to identify small molecule antagonists of the androgen receptor (AR) signaling pathway using the MDA cell line in the presence of 0.5 nM R1881 (AID 1259243); settings: MDA-kb2 MMTV-luciferase, R1881 0.5 nM, 16 h; series mostly up to 42.5 µM
Androgen receptor (Homo sapiens), sequence (P10275 whole entry, looked up): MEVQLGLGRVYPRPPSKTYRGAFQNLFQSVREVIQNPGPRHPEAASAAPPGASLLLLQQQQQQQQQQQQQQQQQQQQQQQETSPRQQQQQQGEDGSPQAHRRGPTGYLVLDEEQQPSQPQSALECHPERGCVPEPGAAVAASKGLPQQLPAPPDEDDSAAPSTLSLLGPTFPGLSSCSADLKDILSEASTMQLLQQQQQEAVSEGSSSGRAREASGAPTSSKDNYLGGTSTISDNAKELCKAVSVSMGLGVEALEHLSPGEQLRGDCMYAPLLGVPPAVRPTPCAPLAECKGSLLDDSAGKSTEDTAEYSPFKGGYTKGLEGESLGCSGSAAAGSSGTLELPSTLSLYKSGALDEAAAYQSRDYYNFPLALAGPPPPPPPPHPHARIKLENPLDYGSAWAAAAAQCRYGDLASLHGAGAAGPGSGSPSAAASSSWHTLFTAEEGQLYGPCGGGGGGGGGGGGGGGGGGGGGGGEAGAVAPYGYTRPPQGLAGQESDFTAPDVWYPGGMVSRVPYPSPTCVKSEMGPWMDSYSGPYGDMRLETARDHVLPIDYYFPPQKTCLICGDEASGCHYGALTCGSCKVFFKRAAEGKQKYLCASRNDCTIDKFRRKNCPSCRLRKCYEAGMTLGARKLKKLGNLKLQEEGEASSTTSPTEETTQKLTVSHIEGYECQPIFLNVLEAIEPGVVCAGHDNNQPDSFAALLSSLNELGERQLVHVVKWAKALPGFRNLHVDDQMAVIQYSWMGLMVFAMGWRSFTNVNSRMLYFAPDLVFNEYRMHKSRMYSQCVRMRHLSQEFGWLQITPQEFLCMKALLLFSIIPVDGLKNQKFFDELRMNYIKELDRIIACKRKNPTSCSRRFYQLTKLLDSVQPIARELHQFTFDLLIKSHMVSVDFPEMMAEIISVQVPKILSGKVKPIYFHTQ
Procedure, shortened: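 Steps: seed MDA-kb2 cells, incubate 5 hr at 37C; pin-transfer compounds in DMSO; add R1881 to 0.5 nM final; incubate 16 hr; add ONE-Glo, wait 30 min at room temperature; read luminescence.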

C/C=C/C(=O)CC
inactive: cytotoxicity [1] 0.505% [at 15.8 µM] | cytotoxicity increase [2] 2.71% [at 15.8 µM] | cytotoxicity increase [3] 1.29% [at 15.8 µM] | activity change, negative = cytotoxic [4] 0.412% [at 15.8 µM] | activity change, negative = cytotoxicity [5] 0.822% [at 15.8 µM] | activity change, negative = cytotoxicity [6] 4.66% [at 15.8 µM] | cytotoxicity increase [7] 6.47% [at 15.8 µM] | activity change, negative = cytotoxicity [8] 0.659% [at 19 µM] | viability change, negative = cytotoxic [9] -0.0358% [at 19 µM] | Potency [10] | activity change, negative = cytotoxicity [11] -0.534% [at 19 µM] | viability change, negative = cytotoxic [12] 14.7% [at 19 µM] | activity change [13] -3.94% [at 18.9 µM]

COc1cc(C(=O)OCCCN2CCCN(CCCOC(=O)c3cc(OC)c(OC)c(OC)c3)CC2)cc(OC)c1OC
active: Potency [2] 21.3 µM | Potency [5] 8.49 µM | Potency [14] 9.52 µM | Potency [10] 13.3 µM | Potency [12] 6.68 µM | Potency [18] 10.6 µM
inactive: Potency [1] | Potency [3] | Potency [4] | Potency [15] | Potency [6] | Potency [7] | Potency [9] | Potency [16] | Potency [17] | Potency [11] | outcome [13]

CO[C@@H]1[C@H](OC(=O)/C=C/C=C/C=C/C=C/C(=O)O)CC[C@]2(CO2)[C@H]1[C@@]1(C)O[C@@H]1CC=C(C)C
inactive: Potency [1] | Potency [2] | Potency [3] | Potency [4] | Potency [14] | Potency [15] | Potency [6] | Potency [7] | Potency [8] | Potency [9] | Potency [16] | Potency [17] | Potency [11] | Potency [18] | outcome [13]

O=C(Nc1ccccc1)c1ccccc1O
inactive: Potency [19] | Potency [3] | Potency [4] | Potency [14] | Potency [15] | Potency [6] | Potency [7] | Potency [10] | Potency [11] | outcome [13]
active: Potency [17] 8.63 µM | Potency [18] 61.1 µM

Cc1cccc(C)c1OCC(=O)N[C@@H](Cc1ccccc1)[C@@H](O)C[C@H](Cc1ccccc1)NC(=O)[C@H](C(C)C)N1CCCNC1=O
active: Potency [5] 23.9 µM | Potency [20] 23.7 µM | Potency [12] 15 µM | Potency [18] 23.7 µM
inactive: Potency [1] | Potency [2] | Potency [3] | Potency [4] | Potency [15] | Potency [6] | Potency [7] | Potency [9] | Potency [16] | Potency [11] | outcome [13]

CN1Cc2cc(C(=O)N3CCC(C4CCNCC4)CC3)ccc2NC(CC(=O)O)C1=O (centres undefined)
inactive: Potency [1] | Potency [2] | Potency [3] | Potency [4] | Potency [14] | Potency [15] | Potency [6] | Potency [7] | Potency [8] | Potency [9] | Potency [10] | Potency [17] | Potency [11] | Potency [12] | Potency [18] | outcome [13]

C=C(C)C(=O)OCCO
inactive: Potency [1] | Potency [2] | Potency [3] | Potency [4] | Potency [5] | Potency [15] | Potency [6] | Potency [7] | Potency [8] | Potency [9] | Potency [10] | Potency [17] | Potency [11] | Potency [12] | Potency [18] | outcome [13]
